Laboratory results reported in PubChem BioAssay AID1508623 (National Center for Advancing Translational Sciences (NCATS), 2021).
Out of some 48,000 compounds screened, about 450 (0.94%) were called active. About 19% were inconclusive and are not listed. What follows is part of a selection rich in actives, with near analogues and random picks from the rest. Values without a mark were called inactive. The call rests on the fitted dose curve; in most records, active means well fitted inhibition curve with a large enough effect; inconclusive means small, poorly fitted or top-dose-only effect; inactive means no such curve, though single readings can be large or run the other way.

Experiment: Primary qHTS for Identification of Small Molecule Inhibitors of Huntingtin Promoter Activity; further: nearly all actives have a fitted effect of over 50% in size
Conditions: HEK293 HTT promoter firefly luciferase reporter (activity 0% = vehicle and -100% = no light), 24 h; series mostly up to 57.5 µM; activity change, negative = inhibition: at the top concentration
Text: Assay Provider: Russell L. Margolis M.D.
Department Neurology, Johns Hopkins University School of Medicine, Baltimore, MD
Huntington's Disease (HD) is a neurodegenerative disorder caused by a CAG repeat expansion in exon 1 of huntingtin (HTT). While there are currently no disease-modifying treatments for HD, recent efforts have focused on development of nucleotide-based therapeutics to lower HTT expression. As an alternative to siRNA or oligonucleotide methods, we hypothesized that suppression of HTT expression might be accomplished by small molecules that either (1) directly decrease HTT expression by suppressing HTT promoter activity or (2) indirectly decrease HTT expression by increasing the promoter activity of HTT-AS, the gene antisense to HTT that appears to inhibit expression of HTT.
We developed and employed a high throughput screen for modifiers of HTT and HTT-AS promoter activity using luminescent reporter HEK293 cells; of the 52,041 compounds tested, we identified 898 replicable hits. We used a rigorous stepwise approach to assess compound toxicity and the capacity of the compounds to specifically lower huntingtin protein in 5 different cell lines, including HEK293 cells, HD lymphoblastoid cells, mouse primary neurons, HD iPSCs differentiated into cortical-like neurons, and HD hESCs. We found no compounds which were able to lower huntingtin without lowering cell viability in all assays, though the potential efficacy of a few compounds at non-toxic doses could not be excluded.
SEQUENCE No. (1, 2, 3, etc.); […] (e.g., Cells, Incubation, Reagent, etc.); VALUE and DESCRIPTION.
1; Reagent; 4 uL; 2,500 Hek293 luciferase reporter cells per wells
3; Compound; 23 nL; Control inhibitor / compound library
5; Reagent; 2.5 uL; Firefly Luc reagent; Dual-Glo Luciferase Reporter Assay System (Promega)
6; Time; 10 min; room temperature incubation
7; Detection; Luminescence; FLuc
NOTES (numbers refer to sequence above)
1; High-throughput screening, measuring luminescence from a Hek293 luciferase reporter, was performed in 1,536 well white-walled tissue-culture treated plates. 2,500 cells were plated in 4 µL of Opti-MEM per well using a Multidrop Combi Reagent Dispenser (ThermoFisher).
2; Assay plates were cultured for 24 hours.
3; Control inhibitor (PTC124; final concentration of 50 uM) and compound library (at final concentrations of 460 nM - 57.5 uM) were added to the assay plate using the Kalypsis Pintool Robotic System equipped with 1536 pinheads.
4; Cells were then incubated for 24 hours at 37 degrees C prior to luminescence measurements.
5; In all cases, luminescence was measured using the Dual-Glo Luciferase Reporter Assay System (Promega) following the manufacturer's instructions.
6; Room temperature incubation.
7; Luminescence signal was obtained using the PerkinElmer ViewLux plate reader. Results were normalized to vehicle control (0% activity) and zero RLU (-100% activity).
Potency means the concentration at half of the fitted maximal effect.

SMILES | activity change, negative = inhibition | Potency
N#Cc1ccc(-c2cccs2)nc1SCc1ccc(Br)cc1 | 12.7% | 
Cc1ccc(SCC(=O)Nc2ccc3oc(-c4ccccc4F)nc3c2)cc1 | 0% | 
Cn1c(SCC(=O)N2CCCc3ccccc32)ncc(C(=O)Nc2ccc(F)cc2)c1=O | -4.61% | 
COc1ccc(NC(=O)c2ccco2)cc1NC(=O)c1ccc(C#N)cc1F | -8.77% | 
Cc1c(C(=O)N(C)C)sc2c1c(=O)n(-c1ccc(F)cc1)c(=O)n2CC(=O)N(C)c1ccccc1 | -16.9% | 
COC(=O)c1ccccc1NC(=O)c1ccc2c(=O)n3c(nc2c1)CCCCC3 | 10.1% | 
CCCCCn1c(=O)[nH]c2cc(C(=O)Nc3cc(C)cc(C)c3)ccc2c1=O | -2.81% | 
Cn1c(=O)n(Cc2c(F)cccc2Cl)c(=O)c2c1nc1n2CCN1c1ccc(F)cc1 | -1.17% | 
COC(=O)c1scc(-c2ccc(C)cc2)c1S(=O)(=O)Nc1cc(Cl)c(OC)cc1OC | -15.9% | 
COc1ccc(N2CCN(C(=O)c3cn(C)c4ccc(S(=O)(=O)N5CCOCC5)cc4c3=O)CC2)cc1 | -18.7% [at 11.5 µM] | 
CCOC(=O)c1ccc(NC(=O)Cn2c(=O)cc(C)c3c(C)nn(-c4cccc(F)c4)c32)cc1 | -8.8% | 
Cc1cc(OCC(=O)NCC2(N(C)C)CCCCC2)cc(C)c1Cl | -5.14% | 
O=C(Nc1cccc(-c2nc3ccccc3o2)c1)c1cccc(Br)c1 | -18.9% | 
CC(=O)c1ccc(NC(=O)C2CCN(S(=O)(=O)c3c(C)noc3/C=C/c3ccc(C)cc3)CC2)cc1 | -21% | 
O=C(Cn1c(=O)nc(-c2ccccc2)c2cc(Cl)ccc21)NCc1ccc(Cl)cc1 | -24% | 
O=C(CCCn1c(=O)c2cccn2c2cccnc21)NCc1ccc(F)cc1 | 8.1% | 
COC(=O)c1cc(NC(=O)c2sc3ccccc3c2Cl)cc(C(=O)OC)c1 | -2.04% | 
Cc1ccc2nc(CNC(=O)c3ccccc3)[nH]c2c1 | 0% | 
Cc1oc2ncnc(N3CCOCC3)c2c1C(=O)NCCc1ccccc1 | 19.5% | 
CC1CN(C(=O)N2CCC(C(=O)NCc3cccs3)CC2)c2ccccc2O1 (stereo not given) | -9.81% | 
COc1cccc(Cn2c(SCc3ccc(C(=O)N4CCCCC4)cc3)nc3ccncc32)c1 |  | 12.6 µM (active)
COc1ccc(-c2cccc(NS(=O)(=O)c3cc(C)c(OC)c(C)c3C)c2)nn1 |  | 11.2 µM (active)
Cc1c(C(=O)Nc2cccc(Cl)c2)oc2ccc(S(=O)(=O)N3CCOCC3)cc12 | -4.7% | 
Cc1cc(NC(=O)CSc2ncc(C(=O)Nc3ccc(Cl)cc3)c(=O)n2C)no1 | -1.72% | 

SMILES | activity change, negative = inhibition | Potency
O=C(Nc1cc(C(F)(F)F)ccc1Cl)c1nc2ccccc2nc1N1CCCCC1 | -3.65% | 
COCCCNC(=O)CN1C(=O)CSc2ccc(S(=O)(=O)N3CCOCC3)cc21 | -9.25% | 
CCCn1c(NCc2ccc(N(CC)CC)cc2)nc2ccccc21 | -20.8% | 
Cc1cc(C)cc(NC(=O)CSc2oc(-c3ccccc3)nc2S(=O)(=O)c2ccc(Cl)cc2)c1 | -14.6% | 
CCOc1cc(-c2nnc(SCC(=O)NC3CCCCC3)nc2-c2ccc(OC)c(OCC)c2)ccc1OC | -8.07% | 
Cc1ccc(C)n1-c1nnc(N2CCC(C(=O)NCc3ccccc3Cl)CC2)s1 | -11.2% | 
COc1ccc(CCNC(=O)c2ccc(CSCc3ccc(C)cc3)o2)cc1OC |  | 25.1 µM (active)
COc1ccc(-c2cc(-c3nc(-c4cc(OC)c(OC)c(OC)c4)no3)[nH]n2)c(OC)c1 | -15.4% | 
CCOc1ccc2oc(=O)cc(CN3CCN(C(=O)c4ccc(F)cc4)CC3)c2c1 | -21.1% | 
CS(=O)(=O)c1ccc(-c2nnc(NC(=O)c3ccc4c(c3)OCCO4)o2)cc1 | -5.72% | 
Cc1ccc(NC(=O)CSc2nc3c([nH]c4ccccc43)c(=O)n2-c2ccccc2)c(C)c1 | -11.7% | 
COc1ccc(NC(=O)c2ccc3nc(CCc4ccccc4)oc3c2)c(OC)c1 | 36.9% | 
CCOc1ccccc1NC(=O)CN1CCN(S(=O)(=O)c2ccc(Br)cc2)CC1 | -13.4% | 
CC1CCN(c2nc3ccc(C(=O)N4CCN(c5ccccc5)CC4)cc3s2)CC1 |  | 1.12 µM (active)
Cc1cccc(C(=O)NCCc2nc3ccccc3n2Cc2ccccc2Cl)c1 | 0.0337% | 
CCN(CCCNC(=O)c1cc2c(=O)n(CC)c3ccccc3c2s1)Cc1ccccc1 | 3.33% | 
Cc1cccc(N2CCN(C(=O)c3ccc(Nc4nc5ccccc5n5nnnc45)cc3)CC2)c1C | 16.4% | 
Cc1oc(-c2ccccc2F)nc1CN1CCC(C(=O)NCCc2ccc(Cl)cc2)CC1 | -11.4% | 
CC(=O)Nc1ccc(S(=O)(=O)N2CCN(c3ccccc3)CC2)cc1 | -26.9% | 
CCc1nn(CCCC(=O)NC(C)c2ccccc2)c(=O)c2cc3occc3n12 (stereo not given) | -11% | 
CCc1nn(CC(=O)N2CCN(c3cccc(C(F)(F)F)c3)CC2)c(=O)c2cc3occc3n12 | -13% | 
CCc1ccc(NC(=O)N2CCN(C(=O)c3nsc4ccccc34)CC2)cc1 | -28.2% | 
O=C(COc1ccccc1)NCc1ccc2c(c1)CCN2C(=O)c1ccc(F)cc1 | -29.6% | 
CCOC(=O)c1cc2c(=O)n3ccccc3nc2n(CC2CCCO2)c1=NC(=O)c1ccc(C(C)(C)C)cc1 (stereo not given) | -8.51% | 

SMILES | activity change, negative = inhibition | Potency
COc1ccc2c(c1)c(=O)c(S(=O)(=O)c1ccc(F)cc1)cn2CC(=O)Nc1ccc(C)cc1C | -9.64% | 
COc1ccc(Cl)cc1N(C)C(=O)c1cc2c(=O)oc3ccc(C)cc3c2s1 | -0.88% | 
COc1ccc(-c2noc(-c3ccc(N4CCN(c5ccccc5)CC4)c([N+](=O)[O-])c3)n2)cc1OC | -7.68% | 
Cc1c(NC(=O)Nc2ccc(F)c(Cl)c2)c(=O)n(-c2ccccc2)n1C | -12.5% | 
COc1ccc(-c2cc(NCc3ccc(F)cc3)n3cnnc3n2)cc1 | -27.2% | 
COc1ccccc1Cc1nc2ccccc2nc1SCC(=O)N1CCCc2ccccc21 | -3.18% | 
CCN(CC)CCNC(=O)CN1N=C(c2ccc(OC)cc2)CCC1=O | -8.91% | 
CCOC(=O)c1c(C)oc2nc(C)nc(Nc3ccc(CC)cc3)c12 | -7.44% | 
CCOc1ccc(S(=O)(=O)c2cn(Cc3ccc(OC)cc3)c3ccc(F)cc3c2=O)cc1 | -19.5% | 
COc1ccc(CCNS(=O)(=O)c2cc(-c3cc(C)no3)ccc2C)cc1OC | -17.2% | 
COc1ccc(NC(=O)CCCN2C(=O)CCn3nc(-c4cn(C)c5ccccc45)cc32)cc1OC | 0% | 
COC(=O)c1ccc(OC)c(Cn2c(=O)n(Cc3ccccc3)c(=O)c3c2c2cc(OC)ccc2n3C)c1 | -9.45% | 
Cc1ccc(NC(=O)c2oc3ccc(S(=O)(=O)N4CCCCC4)cc3c2C)cc1Cl | -15.5% | 
Cc1ccc(Cl)cc1N1CCN(C(=O)CN2C(=O)COc3ccc(S(=O)(=O)N4CCOCC4)cc32)CC1 | -16.6% | 
Cc1ccccc1-c1nc(CS(=O)(=O)CC(=O)NC(C)c2ccccc2)c(C)o1 (stereo not given) | -27.7% | 
COc1ccc(S(=O)(=O)N2CCCCC2)cc1C(=O)NC1CCS(=O)(=O)C1 (stereo not given) | -15.4% | 
CCOc1ccc(OCC)c(Nc2nc3ccccc3n3nnnc23)c1 | -15.9% | 
O=S(=O)(c1ccc(Br)cc1)c1nnn2c1nc(N1CCOCC1)c1sccc12 | 7.1% | 
Cc1ccc(-n2cnc3cc(C(=O)NCCC4=CCCCC4)ccc32)cc1Cl | -5.68% | 
COc1ccc(Nc2ncc(C(=O)Nc3cc(C)ccc3OC)c3ccccc23)cc1 | -18.3% | 
COc1ccc(S(=O)(=O)NCc2cccn2Cc2cccc(C)c2)cc1 | 0% | 
Cc1cccc(N2CCN(C(=O)COCc3cc(-c4ccc5c(c4)OCO5)on3)CC2)c1C | -5.06% | 
Cc1ccc(-c2nn(CCC(=O)Nc3ccc(Cl)c(Cl)c3)c(=O)c3ccccc23)cc1 | -9.37% | 
COc1cc(C(=O)NCC(c2ccc(Cl)cc2)N2CCOCC2)cc(OC)c1OC (stereo not given) | -3.92% | 

SMILES | activity change, negative = inhibition | Potency
CCOc1ccc(NC(=O)C(CC(C)C)N2Cc3ccccc3C2=O)cc1 (stereo not given) | -25.6% | 
CCn1cc(C(=O)NCCc2ccccc2)c(=O)c2cc(S(=O)(=O)N3CCCCCC3)ccc21 | -17.5% | 
Cn1c(=O)c2c(SCC(=O)N3CCc4ccccc43)nc(-c3ccc(Cl)cc3)nc2n(C)c1=O | -7.37% | 
CCOc1ccc(NC(=O)C(=O)NCCc2csc3nc(-c4ccccc4F)nn23)cc1 | -5.73% | 
COc1ccc(NC(=O)c2ccc3oc(=O)c(S(=O)(=O)c4ccc(F)cc4)cc3c2)c(OC)c1 |  | 11.2 µM (active)
COc1ccc(Cn2ccc3nc(C)c(C(=O)Nc4ccc(C)c(F)c4)cc3c2=O)cc1 | -9.53% | 
CCCOc1cccc(C(=O)Nc2cccc(NC(=O)c3ccc(C(C)(C)C)cc3)c2)c1 | 28.7% | 
CC(=O)c1cccc(Nc2ccc3cc(S(=O)(=O)N4CCC(C)CC4)ccc3n2)c1 | -11.7% | 
Cc1ccc(CCNC(=O)c2ccc(CNS(=O)(=O)c3ccc(C)cc3)cc2)cc1 | -5.53% | 
CC(=O)N1CCCc2cc(S(=O)(=O)N3CCC(C(=O)NC4CCCCC4)CC3)ccc21 | -20.4% | 
O=C(O)c1ccc(Cn2c(SCc3ccc(F)cc3)nc3ccncc32)cc1 | 4.54% | 
CCOc1ccccc1N(CC)C(=O)Nc1cn(C)c(=O)c2ccccc12 | -16.3% | 
CC(C)CC(=O)NCC(c1ccc2c(c1)OCO2)N1CCN(c2ccc(F)cc2)CC1 (stereo not given) | -14.9% | 
CN1C(=O)C[C@H](C(=O)N[C@@H](Cc2cnc[nH]2)C(=O)N2CCC[C@@H]2C(N)=O)NC1=O | 9.02% | 
Cc1cccc(N2CCN(C(=O)c3oc(=O)c4ccccc4c3-c3ccccc3)CC2)c1C | -9.19% | 
CC(C)(C)OC(=O)N1CCC(c2c(C(=O)NCc3ccccn3)cnn2-c2ccc(F)cc2)CC1 | -10.4% | 
Cc1nc2nc(SCC(=O)NC3CCC(C)CC3)nn2c(C)c1Cc1ccccc1Cl (stereo not given) | 2.74% | 
CCCNC(=O)c1ccc2c(c1)ncn2-c1ccc(C)cc1C | -9.41% | 
Cc1sc(C2C(C#N)=C(N)N(c3cccc(Cl)c3)C3=C2C(=O)CCC3)cc1CN1CCOCC1 (stereo not given) | -8.58% | 
CC(=O)N1CCCc2cc(S(=O)(=O)N3CCCC(C(=O)N4CCN(c5cccc(Cl)c5)CC4)C3)ccc21 (stereo not given) |  | 7.08 µM (active)
CCN(C(=O)Cn1c(=O)nc(-c2ccccc2)c2cc(Cl)ccc21)c1cccc(C)c1 | -4.22% | 
Cc1ccc(-c2noc(CSc3nnc(-c4ccc(Cl)cc4)n3C)n2)cc1 | -27.1% | 
O=C(Nc1ccc2nc(SCC(=O)N3CCc4ccccc43)sc2c1)c1ccccc1F | -3.2% | 
